Test [1] concerns the target Glutathione peroxidase 1 (Homo sapiens) (UniProt P07203). In words: Primary qHTS Assay for Inhibitors of Recombinant Selenoprotein Glutathione Peroxidase 1 (GPX1) (AID 1845191). Further: nearly all actives have a fitted effect of over 65% in size. In outline: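 GR-coupled readout: NADPH consumption tracked by fluorescence, ex 340/em 450 nm, at t=0 and after 15 min at RT. Final mix 10 nM GPX1, 1 mM GSH, 0.5 mM CHP, 0.5 mM NADPH, 100 nM GR, 0.01% BSA, following 30 min enzyme–compound preincubation.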
For orientation: Quantitative high-throughput screening tests each substance at several concentrations.

In test [2] the target is Phospholipid hydroperoxide glutathione peroxidase GPX4 (Homo sapiens) (UniProt P36969). Description: Primary qHTS Assay for Inhibitors of Recombinant Selenoprotein Glutathione Peroxidase 4 (GPX4) (AID 1845192). Further: nearly all actives have a fitted effect of over 65% in size. On activity change, negative = inhibition: series mostly up to about 50 µM; on the % scale 0 is the no-effect control and ±100 the full control effect. The gist of the method:
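Steps: GPX4 plus compound, 30 min RT; add GR/GSH/NADPH master mix; start with cumene hydroperoxide; read 340/450 nm fluorescence at 0 and 15 min. Finals were 200 nM GPX4, 1 mM GSH, 0.5 mM CHP, 0.5 mM NADPH, 100 nM GR.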

Test [3] deals with Luciferin 4-monooxygenase (Photinus pyralis) (UniProt P08659). In words: Primary firefly luciferase (FLuc) qHTS assay for identification of artifact compounds. (AID 1845220). Further: nearly all actives have a fitted effect of over 60% in size. Further: potency means the concentration at half of the fitted maximal effect.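 On activity change, negative = inhibition: series mostly up to about 54 µM; plate controls were DMSO vehicle for no effect and no enzyme for full effect.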 In outline: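 Enzymatic FLuc inhibition assay: compounds pre-exposed to luciferin/ATP (10 uM each) for 15 min, then purified P. pyralis enzyme at 10 nM added. Read-out: luminescence at 5 min.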
A short description of test [4]: Primary fluorescence-based thiol-reactive (MSTI) qHTS assay for identification of artifact compounds. (AID 1845221). Further: nearly all actives have a fitted effect of over 65% in size. Further: potency means the concentration at half of the fitted maximal effect.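 On activity change, negative = thiol reactive: series mostly up to about 54 µM; thiol-reactive compounds lower the probe fluorescence signal.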 The gist of the method:
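In PBS pH 7.4 with 2% DMSO, each compound met 4 uM MSTI for one hour at ambient temperature, shielded from light, before fluorescence detection.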

In test [5] the test system is Nanoluciferase (engineered Oplophorus gracilirostris luciferase). In words: Primary Nanoluciferase (NLuc) qHTS assay for identification of artifact compounds. (AID 1845222).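 Further: NLuc secreted into diluted conditioned medium of S16 cells; series mostly up to about 54 µM; 0% = DMSO and -100% = no enzyme.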 In outline: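 S16 cell supernatant NLuc, 1:55; cpds qHTS; 15 min RT dark; Nano-Glo substrate 1:100, 5 min; luminescence; Hill fit of % inhibition.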

Values without a mark were called inactive. Inconclusive results are not listed. The source made the active and inactive calls. The call rests on the fitted dose curve; in most records, active means well fitted curve in the direction sought with a large enough effect; inconclusive means small, poorly fitted or top-dose-only effect, or another doubt; inactive means no such curve, though single readings can be large; an effect the other way counts as inactive or inconclusive.

Glutathione peroxidase 1 (Homo sapiens), sequence (P07203 whole entry, looked up): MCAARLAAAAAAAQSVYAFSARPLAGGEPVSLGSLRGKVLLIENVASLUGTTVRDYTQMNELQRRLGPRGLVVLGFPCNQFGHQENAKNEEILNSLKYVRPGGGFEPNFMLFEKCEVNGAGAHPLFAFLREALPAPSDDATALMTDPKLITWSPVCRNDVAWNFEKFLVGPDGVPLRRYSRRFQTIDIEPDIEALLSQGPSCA
Phospholipid hydroperoxide glutathione peroxidase GPX4 (Homo sapiens), sequence (P36969 whole entry, looked up): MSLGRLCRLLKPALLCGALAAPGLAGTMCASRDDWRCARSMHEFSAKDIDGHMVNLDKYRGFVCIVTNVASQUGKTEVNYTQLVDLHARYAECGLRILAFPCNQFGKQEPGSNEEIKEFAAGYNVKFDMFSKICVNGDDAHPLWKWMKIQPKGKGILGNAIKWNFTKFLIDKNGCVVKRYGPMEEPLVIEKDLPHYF

Regarding `CCN(CCO)CCCOc1ccc2c(Nc3cc(CC(=O)Nc4cccc(F)c4)[nH]n3)ncnc2c1`, the Potency result in test [1], in test [2], in test [3] and in test [4] was “inactive” in each case.

Consider `COc1cc2nccc(Oc3ccc(NC(=O)Nc4cc(C)on4)c(Cl)c3)c2cc1OC`, for which the Potency result in test [1], in test [2], in test [3], in test [4] and in test [5] was “inactive” each time.

As to `CN1CCN(c2ncc(-c3cc(Cl)cc(Cl)c3Cl)c(N)n2)CC1`, the Potency entry in test [1] and in test [2] was “inactive” in each case.

As for `C[C@@H](N)c1ccc(C(=O)Nc2ccnc3[nH]ccc23)cc1`, the Potency result in test [1], in test [2], in test [3] and in test [4] was “inactive” throughout.

As for `N#CC1(c2cccc(C(=O)Nc3cc(Oc4ccc5nc(NC(=O)C6CC6)sc5n4)ccc3F)c2Cl)CC1`, the Potency entry in test [1], in test [2], in test [3] and in test [4] was “inactive” in each case.

Turning to `CS(=O)(=O)c1ccc(C2=C(c3ccccc3)C(=O)OC2)cc1`, the Potency entry in test [1], in test [2], in test [3] and in test [4] was “inactive” each time.

In the case of `CC(C)(O)CC(=O)NCCn1ccc2ncnc(Nc3ccc(Oc4cccc(C(F)(F)F)c4)c(Cl)c3)c21`, the Potency entry in test [1], in test [2], in test [3] and in test [4] was “inactive” each time.

`NS(=O)(=O)c1cc(Cl)c(Cl)c(S(N)(=O)=O)c1`: the Potency result in test [1], in test [2], in test [3], in test [4] and in test [5] was “inactive” throughout.

In the case of `CCCC1OC2C[C@@H]3[C@H]4CCC5=CC(=O)C=C[C@]5(C)[C@H]4C(O)C[C@]3(C)[C@]2(C(=O)CO)O1` (some centres undefined), the Potency result in test [1] and in test [2] was “inactive” each time.

For the molecule `Cn1c(=O)c(-c2c(Cl)cccc2Cl)cc2cnc(Nc3cccc(C(=O)O)c3)nc21`, the Potency entry in test [1], in test [2] and in test [4] was “inactive” each time. Further, the Potency in test [3] is 0.379 µM (active).

Turning to `Cc1c(C(=O)Nc2ccc(N3C[C@@H](C)O[C@@H](C)C3)nc2)cccc1-c1ccc(OC(F)(F)F)cc1`, the Potency entry in test [1], in test [3], in test [4] and in test [5] was “inactive” throughout.

`CC(C)(OCc1nn(Cc2ccccc2)c2ccccc12)C(=O)O`: the Potency result in test [1], in test [2], in test [3], in test [4] and in test [5] was “inactive” each time.

As for `O=c1[nH]nc(OCCCc2ccc(Cl)cc2)c(NCc2cccnc2)c1Br`, the Potency result in test [1], in test [2], in test [3], in test [4] and in test [5] was “inactive” each time.

Consider `c1ccc(CNc2nc(N3CCOc4ccccc43)nc3c2CCCC3)cc1`, for which the Potency entry in test [1] and in test [3] was “inactive” throughout.

For `Cc1cc2c(cc1C1(c3ccc(C(=O)O)cn3)CC1)C(C)(C)CCC2(C)C`, the Potency entry in test [1], in test [3] and in test [4] was “inactive” in each case.

For `COC(=O)N1CCN(Cc2cccc(NC(=O)Nc3ccc(C)nc3)c2F)CC1`, the Potency entry in test [1], in test [2], in test [3], in test [4] and in test [5] was “inactive” throughout.

As to `COc1ccc(CCC(=O)Nc2nc3ccc(Cl)cc3s2)cc1OC`, the Potency result in test [1], in test [2], in test [3], in test [4] and in test [5] was “inactive” throughout.

In the case of `CCN1CCN(c2ccc(Nc3cc(N(C)C(=O)Nc4c(Cl)c(OC)cc(OC)c4Cl)ncn3)cc2)CC1`, the Potency result in test [1], in test [3] and in test [5] was “inactive” throughout.

`COc1ccc(-c2ccc3ncc4c(c3c2)n(-c2ccc(N3CCNCC3)c(C(F)(F)F)c2)c(=O)n4C)cn1`: the Potency entry in test [1], in test [3] and in test [4] was “inactive” each time.

On to `CCNC(=O)c1noc(-c2cc(C(C)C)c(O)cc2O)c1-c1ccc(CN2CCOCC2)cc1`, for which the Potency entry in test [1], in test [2], in test [3], in test [4] and in test [5] was “inactive” each time.

`Cc1ccccc1C(C(=O)NC1CCCCC1)N(C(=O)CNc1ccc(C#N)cc1)c1cccc(F)c1` (centres undefined): the Potency entry in test [1], in test [2], in test [3], in test [4] and in test [5] was “inactive” in each case.

Turning to `Cc1cnc(-c2cc(N3CCN(C(=O)CCS(C)(=O)=O)CC3)ncc2Cl)c(C)c1`, the Potency entry in test [1], in test [2], in test [3], in test [4] and in test [5] was “inactive” in each case.

As to `COc1nccc(-c2c(-c3ccc(F)cc3)ncn2C2CCNCC2)n1`, the Potency entry in test [1], in test [3] and in test [4] was “inactive” in each case.

On to `CN[C@@H](C)[C@H]1[C@H](O)C[C@@]2(C)[C@@H]3CC[C@H]4C(C)(C)[C@@H](NC)CC[C@@]45C[C@@]35CC[C@]12C`, for which, in test [1], the outcome is “inactive [at 9.52 µM]”. For the same molecule, the activity change, negative = inhibition in test [3] is 1.81% [at 11.6 µM]. Also, in test [4], the activity change, negative = thiol reactive was 7.61% [at 11.5 µM].

For `C=CC(=O)Nc1cccc(Sc2nc(Nc3ccc(N4CCN(C)CC4)cc3)ncc2Cl)c1`, the Potency entry in test [1], in test [2], in test [3] and in test [5] was “inactive” in each case. In addition, the Potency in test [4] is 3.36 µM (active).

In the case of `Cc1cnc(Nc2cccc(CN3CCOCC3)c2)nc1Nc1cccc(S(=O)(=O)NC(C)(C)C)c1`, the Potency entry in test [1], in test [2], in test [3], in test [4] and in test [5] was “inactive” throughout.

The values are drawn from PubChem BioAssay (NCATS).
